Experimental data as given in the supplement of paper PMC10127200.
Where a name gives a salt, the structure may show the parent alone.

Tests used:
Assay in all cases: Euclidean distance of Cell Painting phenotypic profile (signed KS, 77 features) to DMSO centroid (dimensionless distance); 5 or 10 uM (library dependent); higher = stronger phenotypic change vs DMSO (phenoactivity)
Conditions in all cases: 48 h
[1] = test system: 786-O
Summary of the method: (§1)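 Five cancer lines and a healthy fibroblast line received library compounds at 10 or 5 uM (library-dependent, 0.1% DMSO final) for 48 h. Stained cells were imaged confocally at 20X (9 fields/well). Harmony extracted 77 features, each scored as a signed Kolmogorov-Smirnov statistic against same-plate vehicle wells. Profiles were plate-position corrected, correlation-weighted and replicate-averaged at the top dose. Phenoactivity is the Euclidean distance from each profile to the median vehicle profile.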

[2] = test system: A549
Summary of the method: as §1

[3] = test system: DU145
Summary of the method: as §1

[4] = test system: FB
Summary of the method: as §1

[5] = test system: HEPG2
Summary of the method: as §1

[6] = test system: OVCAR4
Summary of the method: as §1

Row | Compound | Euclidean distance [1] | Euclidean distance [2] | Euclidean distance [3] | Euclidean distance [4] | Euclidean distance [5] | Euclidean distance [6]
1 | CN(C)CCN1C(=O)c2cccc3cc(N)cc(c23)C1=O [Amonafide] | 3.45 | 4 | 2.47 | 3.29 | 4.06 | 3.48
2 | Oc1ccc(/C=C/c2cc(O)cc(O)c2)cc1 [Resveratrol] | 2.22 | 1.93 | 1.94 | 1.74 | 0.81 | 1.92
3 | Cc1[nH]c2ccccc2c1CCNC(=O)c1cccs1 | 0.729 | 2.31 | 0.821 | 0.779 | 0.553 | 1.45
4 | O=C(NCCO[N+](=O)[O-])c1cccnc1 [Nicorandil] | 1.26 | 0.857 | 1.26 | 1.09 | 0.784 | 1.38
5 | COc1ccc2cc3[n+](cc2c1OC)CCc1cc2c(cc1-3)OCO2 [Berberine] | 1.31 | 1.85 | 0.876 | 1.96 | 1.57 | 1.4
6 | CC[C@@]1(O)C(=O)OCc2c1cc1n(c2=O)Cc2cc3c(CN(C)C)c(O)ccc3nc2-1 [Topotecan] | 3.37 | 4.25 | 3.94 | 3.77 | 3.31 | 2.85
7 | COC(=O)[C@H]1[C@H]2C[C@@H]3c4[nH]c5cc(OC)ccc5c4CCN3C[C@H]2C[C@@H](OC(=O)c2cc(OC)c(OC)c(OC)c2)[C@@H]1OC [Reserpine] | 1.54 | 1.58 | 1.94 | 1.51 | 0.642 | 1.29
8 | COc1ccc(C[C@H](N)C(=O)N[C@H]2[C@@H](O)[C@H](n3cnc4c(N(C)C)ncnc43)O[C@@H]2CO)cc1 [Puromycin 2HCl] | 6.42 | 3.8 | 4.87 | 6.23 | 4.76 | 6
9 | CC(C)(C)c1nc(-c2cccc(NS(=O)(=O)c3c(F)cccc3F)c2F)c(-c2ccnc(N)n2)s1 | 1.53 | 1.16 | 1.31 | 3.02 | 1.45 | 1.03
10 | Oc1cccc(-c2nc(N3CCOCC3)c3oc4ncccc4c3n2)c1 | 1.25 | 3.67 | 1.5 | 2.89 | 0.936 | 2.62
11 | CCc1c2c(nc3ccc(O)cc13)-c1cc3c(c(=O)n1C2)COC(=O)[C@]3(O)CC | 4.4 | 4.38 | 3.48 | 4.61 | 3.55 | 3.46
12 | O=C(O)c1cc(O)c2c(c1)[C@@H]([C@H]1c3cc(C(=O)O)cc(O)c3C(=O)c3c(O[C@@H]4O[C@H](CO)[C@@H](O)[C@H](O)[C@H]4O)cccc31)c1cccc(O[C@@H]3O[C@H](CO)[C@@H](O)[C@H](O)[C@H]3O)c1C2=O [Sennoside B] | 1.31 | 0.866 | 0.808 | 0.988 | 0.382 | 0.952
13 | CC(=O)Nc1nnc(S(N)(=O)=O)s1 [Acetazolamide] | 1.03 | 0.669 | 0.642 | 0.704 | 0.604 | 1.08
14 | CCOC(=O)[C@H](CCc1ccccc1)N[C@@H](C)C(=O)N1Cc2ccccc2C[C@H]1C(=O)O [Quinapril HCl] | 1.41 | 1.16 | 0.942 | 1.09 | 0.483 | 1.04
15 | COc1ccccc1N1CCN(CCCNc2cc(=O)n(C)c(=O)n2C)CC1 [Urapidil HCl] | 1.39 | 0.9 | 0.94 | 0.778 | 0.34 | 0.898
16 | Cc1nc(NC(=O)N2CCC[C@H]2C(N)=O)sc1-c1ccnc(C(C)(C)C(F)(F)F)c1 [Alpelisib (BYL719)] | 1.4 | 1.45 | 1.3 | 2.29 | 1.09 | 2.02
17 | COC(=O)C1=C(C)NC(C)=C(C(=O)OC2CCCN(Cc3ccccc3)C2)C1c1cccc([N+](=O)[O-])c1 (stereo not drawn) [Benidipine HCl] | 1.39 | 0.86 | 0.823 | 0.926 | 0.713 | 1.45
18 | CCCCCCCCOc1ccccc1C(=O)Nc1ccc(C(=O)OCC[N+](C)(CC)CC)cc1 [Otilonium Bromide] | 1.03 | 1.09 | 1.91 | 1.24 | 1.11 | 1.03
19 | NC(=O)c1cnc(N[C@@H]2CCCC[C@@H]2N)nc1Nc1cccc(-n2nccn2)c1 | 1.35 | 2.72 | 1.89 | 2.25 | 2.24 | 2.83
20 | COc1ccc(C(C)=O)c(O)c1 [Paeonol] | 1.07 | 0.755 | 0.885 | 0.979 | 0.302 | 1.58
21 | CC(C)NCC(O)COc1ccc(COCCOC(C)C)cc1 (stereo not drawn) [Bisoprolol fumarate] | 0.611 | 0.836 | 0.523 | 0.91 | 0.467 | 1.36
22 | CN(C)C(=O)Nc1cccc(-c2ccc(N(C)C)cc2)c1 [Atglistatin] | 1.31 | 1.47 | 1.1 | 0.894 | 0.548 | 1.33
23 | O=C(Oc1cc(S(=O)(=O)c2ccccc2)ccc1[N+](=O)[O-])c1ccc(Cl)cc1 | 1.76 | 1.8 | 1.4 | 1.14 | 1.96 | 1.27
24 | COc1ccc(C2CC(=O)c3c(O)cc(OC4OC(COC5OC(C)C(O)C(O)C5O)C(O)C(O)C4O)cc3O2)cc1OC (stereo not drawn) [Methyl-Hesperidin] | 0.924 | 0.527 | 1.16 | 0.637 | 0.966 | 1.25

Row | Compound | Euclidean distance [1] | Euclidean distance [2] | Euclidean distance [3] | Euclidean distance [4] | Euclidean distance [5] | Euclidean distance [6]
25 | CC(=O)N1CCN(CCOc2ccc(C3CCN(C4=Nn5c(nnc5C(F)(F)F)CC4)CC3)cc2)CC1 | 1.54 | 0.992 | 1.22 | 1.76 | 2.06 | 2.66
26 | CS(=O)(=O)CCNCc1ccc(-c2ccc3ncnc(Nc4ccc(OCc5cccc(F)c5)c(Cl)c4)c3c2)o1 [Lapatinib ditosylate monohydrate] | 4.93 | 3.12 | 2.25 | 2.59 | 3.3 | 3.37
27 | Cc1cc(C)c2c(c1)[C@@H](N(Cc1cc(C(F)(F)F)cc(C(F)(F)F)c1)c1nnn(C)n1)CCCN2C[C@H]1CC[C@H](C(=O)O)CC1 | 1.71 | 1.7 | 1.3 | 1.05 | 1.05 | 1.25
28 | O=C1c2ccc(Nc3ccc(F)cc3F)cc2CCc2ccc(OC[C@H](O)CO)cc21 [Skepinone-L] | 1.06 | 1.85 | 1.78 | 2.05 | 0.828 | 1.31
29 | Oc1ccc([C@H]2COc3cc(O)ccc3C2)cc1 (racemic) | 1.39 | 0.796 | 1.27 | 0.952 | 0.464 | 0.928
30 | O=C(Nc1ccc(OC(F)(F)F)cc1)c1sccc1NCc1ccnc2ccccc12 | 1.19 | 2.11 | 1.25 | 1.38 | 0.977 | 1.41
31 | O=C(O)c1cccc(-c2noc(-c3ccccc3F)n2)c1 [Ataluren (PTC124)] | 1.05 | 0.791 | 1.17 | 1.13 | 0.816 | 1.51
32 | CC(C)c1noc(N2CCC(COc3ccc(-c4ccc(S(C)(=O)=O)cc4)nc3)CC2)n1 | 1.17 | 1.53 | 0.872 | 0.701 | 0.585 | 0.984
33 | Cc1ccc(/C(=C\CN2CCCC2)c2ccccn2)cc1 [Triprolidine Hydrochloride] | 0.627 | 0.986 | 0.542 | 1.16 | 1.31 | 1.02
34 | Nc1ncn([C@H]2C[C@H](O)[C@@H](CO)O2)c(=O)n1 [Decitabine] | 1.92 | 1.42 | 1.18 | 1.43 | 1.56 | 1.55
35 | O=C(O)CCC(=O)Nc1ccc(S(=O)(=O)Nc2nccs2)cc1 [Succinylsulfathiazole] | 0.988 | 0.655 | 0.789 | 1.1 | 1.01 | 2.02
36 | FCOC(C(F)(F)F)C(F)(F)F [Sevoflurane] | 1.15 | 0.865 | 0.847 | 0.867 | 0.827 | 1.51
37 | CCc1c2c(nc3ccc(OC(=O)N4CCC(N5CCCCC5)CC4)cc13)-c1cc3c(c(=O)n1C2)COC(=O)[C@]3(O)CC [Irinotecan HCl Trihydrate] | 3.01 | 3.5 | 4.47 | 4.08 | 3.19 | 3.1
38 | CC[C@@H]1/C=C(\C)C[C@H](C)C[C@H](OC)[C@H]2O[C@@](O)(C(=O)C(=O)N3CCCC[C@H]3C(=O)O[C@H](/C(C)=C/[C@@H]3CC[C@@H](O)[C@H](OC)C3)[C@H](C)[C@@H](O)CC1=O)[C@H](C)C[C@@H]2OC [Ascomycin (FK520)] | 1.06 | 1.18 | 1.28 | 1.43 | 0.58 | 0.799
39 | CCC/C=C1\OC(=O)C2=C1CCC=C2 [Ligustilide] | 0.797 | 0.613 | 0.83 | 1.01 | 0.638 | 1.1
40 | C=CC(=O)N1C[C@H](Nc2ncnc3[nH]ccc23)CC[C@@H]1C | 1.27 | 0.386 | 1.09 | 0.936 | 0.582 | 0.786
41 | CCOC(=O)c1c(CSc2ccccc2)n(C)c2cc(Br)c(O)c(CN(C)C)c12 [Arbidol HCl] | 1.37 | 1.41 | 2.16 | 1.38 | 1.34 | 1.63
42 | CC(C)(C)C(=O)C(Oc1ccc(Cl)cc1)n1ccnc1 (stereo not drawn) [Climbazole] | 0.898 | 0.838 | 0.641 | 1.02 | 0.579 | 1.29
43 | C[C@H](NC(=O)Cc1cc(F)cc(F)c1)C(=O)N[C@@H]1C(=O)N(C)c2ccccc2-c2ccccc21 | 0.725 | 1.36 | 1.17 | 1.09 | 0.895 | 0.686
44 | O=C(Nc1cc(C(F)(F)F)ccc1N1CCCCC1)c1ccncc1 | 0.961 | 1.47 | 0.983 | 0.794 | 0.96 | 1.67
45 | CCC(C)(C)c1ccc(CC(C)CN2C[C@@H](C)O[C@@H](C)C2)cc1 (stereo partly drawn) [Amorolfine HCl] | 0.719 | 0.701 | 0.552 | 1.61 | 0.635 | 0.693
46 | Fc1ccc([C@@H]2CCNC[C@H]2COc2ccc3c(c2)OCO3)cc1 [Paroxetine mesylate] | 1.64 | 1.28 | 1.89 | 1.62 | 2.59 | 1.52
47 | CO[C@@]1(NC(=O)CSC[C@@H](N)C(=O)O)C(=O)N2C(C(=O)O)=C(CSc3nnnn3C)CS[C@@H]21 [Cefminox Sodium] | 1.29 | 0.521 | 2.14 | 1.02 | 0.714 | 1.32
48 | C=CC(=O)Nc1cc(Nc2nccc(-c3cn(C4CC4)c4ccccc34)n2)c(OC)cc1N(C)CCN(C)C | 5.66 | 5.01 | 3.44 | 2.32 | 2.67 | 1.92
